Drawing on publication PMC10726135, “HNF4α isoforms regulate the circadian balance between carbohydrate and lipid metabolism in the liver”, this text covers binding signal for 43 sequences.

Over roughly 18,000 sequences, “log2 normalized intensity” has its median near 0.39; the highest 2% begin near 6.6. The list comes from a sample in which the highest values are over-represented; it also holds similar and randomly drawn sequences.

This test addresses T1, HNF4alpha2 (COS-7 nuclear extract) (Homo sapiens, UniProt P41235 1-474).
T1 sequence: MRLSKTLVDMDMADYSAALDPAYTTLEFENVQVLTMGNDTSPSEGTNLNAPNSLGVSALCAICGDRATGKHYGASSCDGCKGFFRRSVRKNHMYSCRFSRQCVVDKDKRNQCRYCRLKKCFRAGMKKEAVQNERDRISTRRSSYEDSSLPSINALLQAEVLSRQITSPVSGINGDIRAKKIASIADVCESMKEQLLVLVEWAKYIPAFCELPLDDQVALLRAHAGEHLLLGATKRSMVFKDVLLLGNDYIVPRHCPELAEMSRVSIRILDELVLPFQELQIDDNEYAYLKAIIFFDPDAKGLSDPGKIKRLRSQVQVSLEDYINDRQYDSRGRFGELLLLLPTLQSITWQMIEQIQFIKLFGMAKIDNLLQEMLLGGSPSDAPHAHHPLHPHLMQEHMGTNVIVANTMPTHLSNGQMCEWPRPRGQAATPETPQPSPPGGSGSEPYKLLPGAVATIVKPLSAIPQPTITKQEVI
Kind of test: protein-binding microarray; COS-7 nuclear extract on double-stranded Agilent 4x180k PBM; binding buffer, salt, pH and temperature not given in the material; high values mean tight binding. Particulars: chain copies: 2; label: 3' end of strand 1 on the slide; dsDNA, one strand shown. In a few lines:
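A custom Agilent SurePrint G3 4x180k array, spotted in quadruplicate with ~44,000 test sequences as ~60-nt oligonucleotides made double-stranded, was incubated with nuclear extracts. The extracts came from COS-7 cells transiently transfected by CaPO4 with a human HNF4α isoform expression vector. Bound HNF4α was imaged on an Agilent G2565CA scanner at 2-µm resolution, and the binding signal was taken as Agilent software's background-corrected, normalized gProcessedSignal.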
Take “GGGGAGGGCATGGACTTTGGAATTAAGGAGGCCTAGGGAGATTAGAGTATCGGTCGA”: the binding signal is 5.45 log2 normalized intensity.
For the sequence “TTTTCCACCCTCCCCTCCCCCTCCTCCCCTGCCTAGGGAGATTAGAGTATCGGTCGA”, the binding signal came out at 7.13 log2 normalized intensity.
For the sequence “ATGAGATACCCATTCACATGACCTTTGTCCGCCTAGGGAGATTAGAGTATCGGTCGA”, the binding signal came out at 8.34 log2 normalized intensity.
On to “GCCCTCCCCCAGAGAGAACAGTCCTACAAAGCCTAGGGAGATTAGAGTATCGGTCGA”, for which the binding signal turned out to be 2.08 log2 normalized intensity.
Under “GTCCAAGATGGCAATGTTCCTGCTCTGTCAGCCTAGGGAGATTAGAGTATCGGTCGA” stands -0.996 log2 normalized intensity; under “GGGCGTGTGTTAGACTTTGGACCTGGCCTGGCCTAGGGAGATTAGAGTATCGGTCGA”, 7.25 log2 normalized intensity.
Under “ACTCCACATATTGTAGATAATACTGTGTCAGCCTAGGGAGATTAGAGTATCGGTCGA” stands 0.275 log2 normalized intensity; under “TAATCAGCTTAAGCATACAGATTACATCTCGCCTAGGGAGATTAGAGTATCGGTCGA”, -0.798 log2 normalized intensity.
For the sequence “GACTGTCTTAGGAAAGAACAGGTCAAAGGTGCCTAGGGAGATTAGAGTATCGGTCGA”, the binding signal was 3.91 log2 normalized intensity.
Next, “TGATAGCCTTTTACCTTGGCAGCCACTGAGGCCTAGGGAGATTAGAGTATCGGTCGA”: -0.876 log2 normalized intensity; “GGAGCCCCCTGGGGGAGGTTTCCTGCTGTCGCCTAGGGAGATTAGAGTATCGGTCGA”: -0.946 log2 normalized intensity; “GGGTGAAAGGGACTCATCTCCAAACGAGACGCCTAGGGAGATTAGAGTATCGGTCGA”: -0.986 log2 normalized intensity.
For “CTCCAGGGCACTGCCCTTTGGAACCTGCCCGCCTAGGGAGATTAGAGTATCGGTCGA”, the binding signal amounted to 5.54 log2 normalized intensity.
For the sequence “TATCTTCGTATAGAAACAAGACAGAATGATGCCTAGGGAGATTAGAGTATCGGTCGA”, the binding signal worked out at -0.775 log2 normalized intensity.
As for “GGCCCATTTTCCCATGGTCTGTAGAAGGCGGCCTAGGGAGATTAGAGTATCGGTCGA”, the binding signal came out at 0.306 log2 normalized intensity.
As for “TCAGATATCTGAATGTACCTTTGAAACCTAGCCTAGGGAGATTAGAGTATCGGTCGA”, the binding signal stood at 2.87 log2 normalized intensity.
Regarding “AAAGGTCATATCCAAAATATTTGCAGTGAGGCCTAGGGAGATTAGAGTATCGGTCGA”, the binding signal turned out to be 1.79 log2 normalized intensity.
For the sequence “TTGTCCCTTTTCTATCCAGATGATCTTTACGCCTAGGGAGATTAGAGTATCGGTCGA”, the binding signal is 2.25 log2 normalized intensity.
Regarding “GGCCTCCCCATCCTCATGACAGTACCTCTCGCCTAGGGAGATTAGAGTATCGGTCGA”, the binding signal was determined as 2.32 log2 normalized intensity.
Under “CTCAGGTCAGGGAAGACTGATAAGAAAACTGCCTAGGGAGATTAGAGTATCGGTCGA” stands -0.891 log2 normalized intensity; under “TTCTGATCTTTGACCTCTCCAGGGTCCTTGGCCTAGGGAGATTAGAGTATCGGTCGA”, 4.73 log2 normalized intensity; under “CATCTTTGAAGAGCACAGGGTCAGCAGATCGCCTAGGGAGATTAGAGTATCGGTCGA”, 1.17 log2 normalized intensity.
For “GGGCCATGACCTTTACCCCCATTTGGTAATGCCTAGGGAGATTAGAGTATCGGTCGA”, the binding signal came to 6.29 log2 normalized intensity.
With “TTGCATAGGCATTGTCTTGAAAGATAAAGTGCCTAGGGAGATTAGAGTATCGGTCGA”, the binding signal is 0.627 log2 normalized intensity.
Under “GCTCTAGACATCGACCTTTGTGGGCTTCAGGCCTAGGGAGATTAGAGTATCGGTCGA” stands 2.69 log2 normalized intensity.
With “CTCTGCAAACATTTATTTTGTGTGCTAGATGCCTAGGGAGATTAGAGTATCGGTCGA”, the binding signal is 1.54 log2 normalized intensity.
Take “AGGGACTTTGATCTTCTTACCCCTTTGCTGGCCTAGGGAGATTAGAGTATCGGTCGA”: the binding signal amounted to 2.86 log2 normalized intensity.
Next, “TTCCCTAAGATTCTGGTCAAAGGTCAATGAGCCTAGGGAGATTAGAGTATCGGTCGA”: 7.36 log2 normalized intensity.
Take “TTAGGATGACCTTTAGATTCTTACAGGCAAGCCTAGGGAGATTAGAGTATCGGTCGA”: the binding signal amounted to 3.63 log2 normalized intensity.
Turning to “GAGTTTAGGCATTCTTAGACACAGTCTGAGGCCTAGGGAGATTAGAGTATCGGTCGA”, the binding signal was found to be -0.227 log2 normalized intensity.
Next, “CTGGATGACCTTTGTCCTGGCACAACTGGAGCCTAGGGAGATTAGAGTATCGGTCGA”: 5.84 log2 normalized intensity.
For the sequence “TAGTAGGGTCAAAGTCTGGATCCGTTAACAGCCTAGGGAGATTAGAGTATCGGTCGA”, the binding signal came to 4.3 log2 normalized intensity.
Under “CCCCCACACCATTAGAGAACATGTACTTTGGCCTAGGGAGATTAGAGTATCGGTCGA” stands 3.32 log2 normalized intensity; under “CCATCAGTGGACTTTGACCTTGTTTTCAATGCCTAGGGAGATTAGAGTATCGGTCGA”, 9.03 log2 normalized intensity; under “ATTAGAGAACATGTACTTTGTACTGCTTATGCCTAGGGAGATTAGAGTATCGGTCGA”, 4.15 log2 normalized intensity.
Consider “TCTGCAAGGCAACTGACCTTTGGATCTGGGGCCTAGGGAGATTAGAGTATCGGTCGA”, for which the binding signal amounted to 7.21 log2 normalized intensity.
As for “GTTCAATGCTTCAGTGAGCCTTGACCTTCAGCCTAGGGAGATTAGAGTATCGGTCGA”, the binding signal is 4.09 log2 normalized intensity.
For the sequence “GAACAGGTCAAAGGTCAGTTTCTTTAAGACGCCTAGGGAGATTAGAGTATCGGTCGA”, the binding signal came out at 7.04 log2 normalized intensity.
For “CTATTTCTGACCTTTGCACCAGAGATAATAGCCTAGGGAGATTAGAGTATCGGTCGA”, the binding signal was determined as 5.8 log2 normalized intensity.
Next, “CAAAGGACATTTCTAAAAATAGCCTTACTTGCCTAGGGAGATTAGAGTATCGGTCGA”: -0.901 log2 normalized intensity; “AGTGGAATGTGCCCTTTGACCTCTCTCTCCGCCTAGGGAGATTAGAGTATCGGTCGA”: 7.71 log2 normalized intensity; “CTGCAGTGTGACCTTTGCCTTCTTGACATCGCCTAGGGAGATTAGAGTATCGGTCGA”: 5.94 log2 normalized intensity.
Under “GCCAACAACTAGGGCAAAGGTTAGCTTGGAGCCTAGGGAGATTAGAGTATCGGTCGA” stands 4.27 log2 normalized intensity.
